# Assays:
# Assay in all cases: DAPPL (digital affinity profiling via proximity ligation, sequencing); 10 mM Tris-HCl pH 7.5, 50 mM NaCl, 1 mM DTT, 4% glycerol, room temperature, 30 min; GST-TFs on glutathione beads, 16-mer random dsDNA library, 0.1% formaldehyde crosslink after washing; high values mean tight binding
# [1] = molecular target: T1, FEV (Homo sapiens, UniProt Q99581 1-238); conditions: protein: recombinant; tags: N-terminal GST; dsDNA, one strand shown
# T1 sequence: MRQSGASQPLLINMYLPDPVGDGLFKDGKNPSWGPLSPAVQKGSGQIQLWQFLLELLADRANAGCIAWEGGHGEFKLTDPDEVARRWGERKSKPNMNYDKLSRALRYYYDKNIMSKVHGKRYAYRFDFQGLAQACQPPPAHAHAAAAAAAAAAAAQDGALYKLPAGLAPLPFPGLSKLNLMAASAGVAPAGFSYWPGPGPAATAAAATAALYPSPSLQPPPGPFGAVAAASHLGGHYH
# In short: (§1)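 In yeast, human transcription factors were expressed with a GST fusion, then pulled down on glutathione beads and given DNA barcodes. Pooled with a tag-only sample, they were exposed to 200 nmole of a 16-mer random double-stranded DNA library (Tris/NaCl/DTT/glycerol buffer, room temperature, 30 min), washed, crosslinked with 0.1% formaldehyde, proximity-ligated using BsaI/T4 ligase for 1 h at 37 °C, PCR-amplified and read on an Illumina NextSeq500. Each hexamer's frequency of reads for a factor, divided by the matching frequency for the tag-only sample, gives the binding signal.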
# [2] = molecular target: ETV5 (Homo sapiens, UniProt P41161 1-510); conditions: protein: recombinant; tags: N-terminal GST; dsDNA, one strand shown
# In short: as §1
# [3] = molecular target: HSF1 (Homo sapiens, UniProt Q00613 1-529); conditions: protein: recombinant; tags: N-terminal GST; chain copies: 3; dsDNA, one strand shown
# In short: as §1
# [4] = molecular target: T2, SPIC (Homo sapiens, UniProt Q8N5J4 1-248); conditions: protein: recombinant; tags: N-terminal GST; dsDNA, one strand shown
# T2 sequence: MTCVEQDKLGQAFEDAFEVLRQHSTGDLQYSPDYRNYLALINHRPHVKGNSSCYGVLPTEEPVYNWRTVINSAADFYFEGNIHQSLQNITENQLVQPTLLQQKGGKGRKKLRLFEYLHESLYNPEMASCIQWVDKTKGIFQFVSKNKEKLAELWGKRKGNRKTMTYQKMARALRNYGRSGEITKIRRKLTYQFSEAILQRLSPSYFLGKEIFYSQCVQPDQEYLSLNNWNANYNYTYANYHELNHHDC
# In short: as §1
# [5] = molecular target: ELF4 (Homo sapiens, UniProt Q99607 1-663); conditions: protein: recombinant; tags: N-terminal GST; dsDNA, one strand shown
# In short: as §1
# [6] = molecular target: T3, ELK4 (Homo sapiens, UniProt P28324-2 1-405); conditions: protein: recombinant; tags: N-terminal GST; dsDNA, one strand shown
# T3 sequence: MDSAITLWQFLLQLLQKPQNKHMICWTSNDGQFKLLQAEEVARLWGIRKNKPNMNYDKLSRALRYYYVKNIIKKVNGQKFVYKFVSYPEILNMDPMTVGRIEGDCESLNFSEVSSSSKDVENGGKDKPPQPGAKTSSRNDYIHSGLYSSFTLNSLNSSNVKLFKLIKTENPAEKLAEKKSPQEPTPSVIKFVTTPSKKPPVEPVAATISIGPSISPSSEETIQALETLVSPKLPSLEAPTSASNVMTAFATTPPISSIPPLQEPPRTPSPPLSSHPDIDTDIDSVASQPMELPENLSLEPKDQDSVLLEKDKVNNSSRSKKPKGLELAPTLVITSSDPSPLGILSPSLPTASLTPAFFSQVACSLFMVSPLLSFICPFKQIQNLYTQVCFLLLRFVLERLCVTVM
# In short: as §1
# [7] = molecular target: T4, ETV2 (Homo sapiens, UniProt O00321 1-342); conditions: protein: recombinant; tags: N-terminal GST; dsDNA, one strand shown
# T4 sequence: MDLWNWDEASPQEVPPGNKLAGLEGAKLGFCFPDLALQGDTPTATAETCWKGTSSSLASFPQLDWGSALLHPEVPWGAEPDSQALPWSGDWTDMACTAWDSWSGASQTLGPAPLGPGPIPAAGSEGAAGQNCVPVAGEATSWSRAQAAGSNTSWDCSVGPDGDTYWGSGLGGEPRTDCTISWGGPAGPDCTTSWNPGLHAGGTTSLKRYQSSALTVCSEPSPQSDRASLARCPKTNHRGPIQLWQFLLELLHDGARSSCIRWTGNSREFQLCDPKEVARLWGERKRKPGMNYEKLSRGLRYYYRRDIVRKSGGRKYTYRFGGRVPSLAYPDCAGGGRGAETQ
# In short: as §1
# [8] = molecular target: T5, ELF3 (Homo sapiens, UniProt P78545 1-371); conditions: protein: recombinant; tags: N-terminal GST; dsDNA, one strand shown
# T5 sequence: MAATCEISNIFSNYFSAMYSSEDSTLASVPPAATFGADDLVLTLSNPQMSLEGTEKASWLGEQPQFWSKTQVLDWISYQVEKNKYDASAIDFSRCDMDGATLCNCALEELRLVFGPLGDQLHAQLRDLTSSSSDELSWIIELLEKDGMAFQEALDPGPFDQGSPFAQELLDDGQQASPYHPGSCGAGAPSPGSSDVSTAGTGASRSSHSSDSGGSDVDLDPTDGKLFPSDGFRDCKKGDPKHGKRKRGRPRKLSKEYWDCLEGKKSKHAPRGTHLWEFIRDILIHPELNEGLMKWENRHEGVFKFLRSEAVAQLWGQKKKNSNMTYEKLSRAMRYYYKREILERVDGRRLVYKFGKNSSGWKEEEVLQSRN
# In short: as §1
# [9] = molecular target: CRX (Homo sapiens, UniProt O43186 1-299); conditions: protein: recombinant; tags: N-terminal GST; dsDNA, one strand shown
# In short: as §1
# [10] = molecular target: ETV1 (Homo sapiens, UniProt P50549 1-477); conditions: protein: recombinant; tags: N-terminal GST; dsDNA, one strand shown
# In short: as §1
# [11] = molecular target: T6, ERF (Homo sapiens, UniProt P50548 1-548); conditions: protein: recombinant; tags: N-terminal GST; dsDNA, one strand shown
# T6 sequence: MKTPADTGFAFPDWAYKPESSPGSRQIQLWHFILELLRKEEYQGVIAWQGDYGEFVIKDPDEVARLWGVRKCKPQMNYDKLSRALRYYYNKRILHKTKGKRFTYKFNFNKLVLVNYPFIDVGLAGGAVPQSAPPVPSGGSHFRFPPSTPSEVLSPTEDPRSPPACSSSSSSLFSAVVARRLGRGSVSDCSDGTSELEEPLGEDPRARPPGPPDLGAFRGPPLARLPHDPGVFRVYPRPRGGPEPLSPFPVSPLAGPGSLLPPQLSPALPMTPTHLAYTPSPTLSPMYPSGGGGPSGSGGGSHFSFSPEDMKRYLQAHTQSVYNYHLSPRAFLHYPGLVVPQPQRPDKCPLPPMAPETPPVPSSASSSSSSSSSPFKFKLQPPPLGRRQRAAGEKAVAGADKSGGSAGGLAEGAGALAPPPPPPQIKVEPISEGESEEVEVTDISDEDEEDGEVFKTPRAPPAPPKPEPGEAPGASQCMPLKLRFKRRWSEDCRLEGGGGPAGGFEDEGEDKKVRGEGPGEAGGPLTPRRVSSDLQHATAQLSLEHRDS
# In short: as §1
# [12] = molecular target: T7, ETV3L (Homo sapiens, UniProt Q6ZN32 1-361); conditions: protein: recombinant; tags: N-terminal GST; dsDNA, one strand shown
# T7 sequence: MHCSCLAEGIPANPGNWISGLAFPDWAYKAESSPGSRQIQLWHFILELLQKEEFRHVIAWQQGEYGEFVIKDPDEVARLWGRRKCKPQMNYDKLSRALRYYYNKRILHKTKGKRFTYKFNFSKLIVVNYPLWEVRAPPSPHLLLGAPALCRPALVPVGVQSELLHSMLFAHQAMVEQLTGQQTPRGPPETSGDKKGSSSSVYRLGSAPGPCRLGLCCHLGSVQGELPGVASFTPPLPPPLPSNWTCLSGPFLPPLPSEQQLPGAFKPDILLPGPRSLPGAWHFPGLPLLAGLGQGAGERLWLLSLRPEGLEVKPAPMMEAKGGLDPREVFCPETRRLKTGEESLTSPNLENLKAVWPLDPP
# In short: as §1
# [13] = molecular target: T8, ETS2 (Homo sapiens, UniProt P15036 1-469); conditions: protein: recombinant; tags: N-terminal GST; dsDNA, one strand shown
# T8 sequence: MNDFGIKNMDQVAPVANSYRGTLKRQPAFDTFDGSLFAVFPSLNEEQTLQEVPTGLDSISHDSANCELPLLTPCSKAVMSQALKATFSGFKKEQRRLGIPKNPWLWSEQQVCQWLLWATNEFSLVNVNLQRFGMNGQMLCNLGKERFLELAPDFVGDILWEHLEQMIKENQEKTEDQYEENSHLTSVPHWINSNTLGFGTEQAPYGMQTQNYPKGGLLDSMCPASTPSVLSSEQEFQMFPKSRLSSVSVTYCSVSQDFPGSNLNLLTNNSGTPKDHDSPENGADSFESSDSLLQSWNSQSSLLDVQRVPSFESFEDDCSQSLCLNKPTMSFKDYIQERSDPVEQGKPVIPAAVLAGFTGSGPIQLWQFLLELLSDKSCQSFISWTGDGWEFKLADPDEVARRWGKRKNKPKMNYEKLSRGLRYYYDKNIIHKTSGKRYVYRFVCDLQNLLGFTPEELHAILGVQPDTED
# In short: as §1
# [14] = molecular target: T9, SPDEF (Homo sapiens, UniProt O95238 1-335); conditions: protein: recombinant; tags: N-terminal GST; dsDNA, one strand shown
# T9 sequence: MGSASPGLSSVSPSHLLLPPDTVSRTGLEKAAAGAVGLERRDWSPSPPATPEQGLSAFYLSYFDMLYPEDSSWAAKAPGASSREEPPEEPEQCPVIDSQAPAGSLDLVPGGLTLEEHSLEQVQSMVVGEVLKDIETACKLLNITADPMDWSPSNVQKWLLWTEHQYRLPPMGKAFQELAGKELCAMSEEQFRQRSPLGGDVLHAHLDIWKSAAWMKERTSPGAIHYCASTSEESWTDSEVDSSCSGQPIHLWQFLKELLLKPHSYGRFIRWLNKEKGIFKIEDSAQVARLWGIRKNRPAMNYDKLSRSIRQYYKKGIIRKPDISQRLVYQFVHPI
# In short: as §1
# [15] = molecular target: T10, ETV7 (Homo sapiens, UniProt Q9Y603 1-341); conditions: protein: recombinant; tags: N-terminal GST; dsDNA, one strand shown
# T10 sequence: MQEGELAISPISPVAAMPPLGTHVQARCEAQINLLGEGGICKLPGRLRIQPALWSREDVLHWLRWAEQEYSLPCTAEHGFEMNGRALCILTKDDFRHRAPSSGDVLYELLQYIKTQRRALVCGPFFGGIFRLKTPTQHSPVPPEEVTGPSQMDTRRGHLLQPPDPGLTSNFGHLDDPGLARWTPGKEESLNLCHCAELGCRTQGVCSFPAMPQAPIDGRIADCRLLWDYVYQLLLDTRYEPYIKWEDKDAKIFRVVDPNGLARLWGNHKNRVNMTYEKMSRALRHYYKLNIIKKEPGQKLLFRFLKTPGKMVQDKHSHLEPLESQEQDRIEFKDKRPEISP
# In short: as §1
# [16] = molecular target: T11, ELF5 (Homo sapiens, UniProt Q9UKW6-2 1-255); conditions: protein: recombinant; tags: N-terminal GST; dsDNA, one strand shown
# T11 sequence: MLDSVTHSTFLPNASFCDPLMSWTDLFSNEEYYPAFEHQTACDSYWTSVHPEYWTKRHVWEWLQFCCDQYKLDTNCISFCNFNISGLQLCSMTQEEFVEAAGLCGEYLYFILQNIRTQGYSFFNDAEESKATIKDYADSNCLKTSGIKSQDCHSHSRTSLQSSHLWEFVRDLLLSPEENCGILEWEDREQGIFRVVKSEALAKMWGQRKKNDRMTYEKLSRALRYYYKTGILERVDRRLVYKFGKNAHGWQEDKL
# In short: as §1
# [17] = molecular target: T12, ETV3 (Homo sapiens, UniProt P41162-2 1-143); conditions: protein: recombinant; tags: N-terminal GST; dsDNA, one strand shown
# T12 sequence: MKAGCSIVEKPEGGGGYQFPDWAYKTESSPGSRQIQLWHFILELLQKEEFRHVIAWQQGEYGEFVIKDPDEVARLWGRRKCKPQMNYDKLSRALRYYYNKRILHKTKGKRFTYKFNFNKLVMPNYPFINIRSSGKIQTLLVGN
# In short: as §1
# [18] = molecular target: ETV6 (Homo sapiens, UniProt P41212 1-452); conditions: protein: recombinant; tags: N-terminal GST; dsDNA, one strand shown
# In short: as §1
# HSF1, sequence (Q00613 whole entry): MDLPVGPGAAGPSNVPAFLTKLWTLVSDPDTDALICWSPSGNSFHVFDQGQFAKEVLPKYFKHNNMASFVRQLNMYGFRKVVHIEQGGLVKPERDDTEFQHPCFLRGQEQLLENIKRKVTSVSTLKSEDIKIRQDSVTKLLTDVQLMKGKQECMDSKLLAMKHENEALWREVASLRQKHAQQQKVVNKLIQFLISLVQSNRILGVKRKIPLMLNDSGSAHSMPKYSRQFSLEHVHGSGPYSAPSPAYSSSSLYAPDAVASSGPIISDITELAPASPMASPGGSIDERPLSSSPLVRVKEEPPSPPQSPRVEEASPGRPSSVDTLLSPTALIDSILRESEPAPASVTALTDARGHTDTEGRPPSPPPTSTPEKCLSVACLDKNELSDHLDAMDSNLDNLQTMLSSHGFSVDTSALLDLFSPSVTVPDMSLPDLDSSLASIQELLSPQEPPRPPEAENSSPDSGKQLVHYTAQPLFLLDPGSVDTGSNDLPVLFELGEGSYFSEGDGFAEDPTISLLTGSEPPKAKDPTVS
# ETV6, sequence (P41212 whole entry): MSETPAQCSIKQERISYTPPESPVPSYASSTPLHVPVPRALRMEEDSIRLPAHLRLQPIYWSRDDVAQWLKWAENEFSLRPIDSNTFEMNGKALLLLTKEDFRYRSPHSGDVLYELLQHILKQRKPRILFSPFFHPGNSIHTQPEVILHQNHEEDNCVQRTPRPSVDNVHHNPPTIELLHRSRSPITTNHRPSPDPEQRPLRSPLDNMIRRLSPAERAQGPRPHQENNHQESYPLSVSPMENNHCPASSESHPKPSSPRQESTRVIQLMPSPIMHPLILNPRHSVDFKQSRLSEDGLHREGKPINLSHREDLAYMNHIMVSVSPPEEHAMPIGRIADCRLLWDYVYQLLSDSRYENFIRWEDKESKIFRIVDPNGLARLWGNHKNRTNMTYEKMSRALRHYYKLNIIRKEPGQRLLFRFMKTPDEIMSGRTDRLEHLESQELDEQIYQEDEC
# ELF4, sequence (Q99607 whole entry): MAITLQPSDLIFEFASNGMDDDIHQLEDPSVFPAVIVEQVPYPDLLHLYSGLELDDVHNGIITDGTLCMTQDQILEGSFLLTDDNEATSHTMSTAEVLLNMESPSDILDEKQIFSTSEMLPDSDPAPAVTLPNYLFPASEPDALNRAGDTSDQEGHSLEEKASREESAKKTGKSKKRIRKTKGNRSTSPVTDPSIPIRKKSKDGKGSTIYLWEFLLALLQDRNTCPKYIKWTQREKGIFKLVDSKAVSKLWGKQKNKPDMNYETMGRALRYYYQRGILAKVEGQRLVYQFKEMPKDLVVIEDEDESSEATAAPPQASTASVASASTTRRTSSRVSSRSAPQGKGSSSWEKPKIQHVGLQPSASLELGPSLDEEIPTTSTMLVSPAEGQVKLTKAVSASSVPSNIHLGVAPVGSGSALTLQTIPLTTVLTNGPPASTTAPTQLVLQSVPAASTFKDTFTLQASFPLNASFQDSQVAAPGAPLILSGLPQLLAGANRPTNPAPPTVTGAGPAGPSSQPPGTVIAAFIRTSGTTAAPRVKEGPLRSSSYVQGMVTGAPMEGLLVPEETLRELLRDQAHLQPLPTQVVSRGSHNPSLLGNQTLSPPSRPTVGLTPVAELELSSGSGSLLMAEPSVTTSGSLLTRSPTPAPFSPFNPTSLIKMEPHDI
# ETV5, sequence (P41161 whole entry): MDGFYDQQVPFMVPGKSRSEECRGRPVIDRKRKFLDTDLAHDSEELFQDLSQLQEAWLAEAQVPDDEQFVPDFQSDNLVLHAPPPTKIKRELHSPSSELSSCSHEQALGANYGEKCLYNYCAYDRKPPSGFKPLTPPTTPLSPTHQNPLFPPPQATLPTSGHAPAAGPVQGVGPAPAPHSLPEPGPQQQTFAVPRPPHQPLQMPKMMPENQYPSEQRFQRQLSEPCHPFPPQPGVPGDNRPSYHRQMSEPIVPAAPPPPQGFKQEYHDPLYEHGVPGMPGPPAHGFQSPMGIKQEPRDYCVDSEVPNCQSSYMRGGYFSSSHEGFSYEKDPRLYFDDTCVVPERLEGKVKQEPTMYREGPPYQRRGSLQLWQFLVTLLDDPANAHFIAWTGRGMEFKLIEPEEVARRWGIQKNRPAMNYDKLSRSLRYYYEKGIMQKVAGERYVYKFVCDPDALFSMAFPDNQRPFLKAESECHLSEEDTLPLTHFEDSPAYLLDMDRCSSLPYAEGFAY
# CRX, sequence (O43186 whole entry): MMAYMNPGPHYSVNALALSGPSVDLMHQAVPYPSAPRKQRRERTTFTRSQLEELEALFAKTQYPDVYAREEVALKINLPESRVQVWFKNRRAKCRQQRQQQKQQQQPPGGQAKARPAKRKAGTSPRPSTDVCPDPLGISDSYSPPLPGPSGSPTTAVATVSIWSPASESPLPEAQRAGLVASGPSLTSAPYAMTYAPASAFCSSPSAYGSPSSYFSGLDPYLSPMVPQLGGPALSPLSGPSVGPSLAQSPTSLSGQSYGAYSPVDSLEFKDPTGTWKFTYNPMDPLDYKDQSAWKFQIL
# ETV1, sequence (P50549 whole entry): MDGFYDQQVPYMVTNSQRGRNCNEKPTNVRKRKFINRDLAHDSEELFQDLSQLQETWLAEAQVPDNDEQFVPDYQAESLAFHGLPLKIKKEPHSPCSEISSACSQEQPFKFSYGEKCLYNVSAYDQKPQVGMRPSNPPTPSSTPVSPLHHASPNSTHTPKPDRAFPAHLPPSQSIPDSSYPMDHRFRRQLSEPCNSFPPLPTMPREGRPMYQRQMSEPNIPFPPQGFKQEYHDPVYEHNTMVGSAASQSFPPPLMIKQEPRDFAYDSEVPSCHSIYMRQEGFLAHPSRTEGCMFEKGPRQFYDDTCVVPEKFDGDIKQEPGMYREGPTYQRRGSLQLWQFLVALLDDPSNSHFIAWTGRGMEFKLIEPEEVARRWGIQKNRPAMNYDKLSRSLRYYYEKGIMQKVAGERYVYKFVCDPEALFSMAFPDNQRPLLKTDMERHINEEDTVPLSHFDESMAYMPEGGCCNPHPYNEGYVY
sequence,measurement,setting,value
AACTTC,binding signal,[1],"3.12 fold enrichment (6-mer frequency, TF over GST control)"
same,binding signal,[2],"2.71 fold enrichment (6-mer frequency, TF over GST control)"
same,binding signal,[3],"2.02 fold enrichment (6-mer frequency, TF over GST control)"
same,binding signal,[4],"2.83 fold enrichment (6-mer frequency, TF over GST control)"
same,binding signal,[5],"2.44 fold enrichment (6-mer frequency, TF over GST control)"
same,binding signal,[6],"2.34 fold enrichment (6-mer frequency, TF over GST control)"
same,binding signal,[7],"2.52 fold enrichment (6-mer frequency, TF over GST control)"
same,binding signal,[8],"2.39 fold enrichment (6-mer frequency, TF over GST control)"
same,binding signal,[9],"1.45 fold enrichment (6-mer frequency, TF over GST control)"
same,binding signal,[10],"2.6 fold enrichment (6-mer frequency, TF over GST control)"
same,binding signal,[11],"2.22 fold enrichment (6-mer frequency, TF over GST control)"
same,binding signal,[12],"2.51 fold enrichment (6-mer frequency, TF over GST control)"
same,binding signal,[13],"2.63 fold enrichment (6-mer frequency, TF over GST control)"
same,binding signal,[14],"2.21 fold enrichment (6-mer frequency, TF over GST control)"
same,binding signal,[15],"2.3 fold enrichment (6-mer frequency, TF over GST control)"
same,binding signal,[16],"3.55 fold enrichment (6-mer frequency, TF over GST control)"
same,binding signal,[17],"2.57 fold enrichment (6-mer frequency, TF over GST control)"
same,binding signal,[18],"2.76 fold enrichment (6-mer frequency, TF over GST control)"
